Test results reported in PubChem BioAssay AID1159506 (National Center for Advancing Translational Sciences (NCATS), 2015).
The full ranking holds about 59,000 sequences; the median of the read-out is about -0.00055, and the lowest 2% start at about -2. This is one part of a sample in which the lowest values are shown more often than they occur.

assay: Identification of proteins required for the processing of the EWS-FLI1 nascent transcript; details: TC32 Ewing sarcoma NR0B1-luc vs CMV-luc (EWS-FLI1 target promoter against control promoter), 48 h; screened at 20 nM (by protocol);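 further: robust z of luciferase light less the median z of siRNAs with the same seed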
Summary of the method: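 TC32 Ewing sarcoma cells carrying NR0B1-promoter or CMV-promoter luciferase reporters were reverse-transfected with single siRNAs at 20 nM, three per gene genome-wide. Luminescence was read after 48 h and normalized to non-targeting controls.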

Going from UUAUCUCCAGCUAUGCUGU against LOC440292 to UCCUCAUGUAUUUUGGUCC against ELOVL5, the seed-corrected z-score falls from 1.49 to -0.118.

Compared with UCACUUAGCAUGGGUAUUG against TMOD4, UUCUCUUCCAUCUCCGCCC against TNRC18 is lower in seed-corrected z-score: -0.648 for the first, -0.725 for the second.

Compared with AAACUGGUAAUAUGAAUUC against IQSEC2, UUUGGUCCAAAUUCACUCC against C2orf76 is lower in seed-corrected z-score: 1.31 for the first, -2.66 for the second.

Compared with GGCUGGUCGUGAUCUUUCC against SPDYE2, UUCGAUAUACCAGAACCGC against LPGAT1 is lower in seed-corrected z-score: 0.846 for the first, -1.1 for the second.

First: UGUAGUAAUGUGAUUUUCC against CTBP2
Second: UUCCUCGUAGGUCCACUCG against ARID3C
The seed-corrected z-score of the first is higher: 1.22 for the first, -0.393 for the second.

Compared with UUUCCUGCACCCAUAAGUC against C11orf58, GAACGACUCAGAUCCCGGA against HCRT is lower in seed-corrected z-score: -0.0639 for the first, -12.7 for the second.

First: UUACAGGUAGCGGCAAGCA against SP8
Second: UACCUGAAAACCUAGUUUC against TBPL1
The seed-corrected z-score of the first is higher: 0.823 for the first, -0.106 for the second.

Going from UAUAGUAAAGCCCAGACGG against CNTNAP3 to AUAUGUUUACUACCGGUGC against CYP4Z1, the seed-corrected z-score rises from -2.74 to -0.0519.

Going from UUCGCUUAACAUGCUCUCC against SKIL to AAUUCCAGAAUUACAGGCU against PRAC1, the seed-corrected z-score rises from -1.15 to -0.113.

Going from UAAGAUGAGAGAGUGUCCA against TAS2R1 to UACUGGUCUAGGAGGUAUG against ERRFI1, the seed-corrected z-score falls from 0.755 to -0.314.

First: AGACUGAGCAGUAGGACUC against SLC35E4
Second: AUAUGGUCAAAUGAGUUAG against KIF3B
The seed-corrected z-score of the first is lower: -2.41 for the first, 1.67 for the second.

Compared with UUUCCGUACAUUGUGGUCC against ATP13A5, UAAGCACGAACAGUUAUAG against USP47 is lower in seed-corrected z-score: 0.276 for the first, 0.264 for the second.

First: AUAGGGCACAUCUUGUAGG against CSDC2
Second: UCUGUUUUGAAGGACCUCU against ENTPD6
The seed-corrected z-score of the first is lower: 0.0846 for the first, 0.116 for the second.

First: UUCGCAUUUGUAUUCGACC against GNB4
Second: UAUUUCACCAUCUCCGAGC against MAGEF1
The seed-corrected z-score of the first is higher: 0.0257 for the first, -2.32 for the second.

First: UGAGGUUAUACGUUCCCUG against KIAA1549
Second: UUGGGUCCGAGGAACAACU against ZNF469
The seed-corrected z-score of the first is lower: -0.0625 for the first, 0.678 for the second.

Going from UCUUGCAACAGAGCCCUGA against TESK1 to AUCCGCAUCAGUAACAUUG against CASQ1, the seed-corrected z-score falls from -0.681 to -0.835.

Going from UUCCUUAAUGGUGUAUUCG against RIN3 to UAUGGAACUGUAUAUAGGA against EVA1C, the seed-corrected z-score falls from 0.651 to 0.1.

Going from UGCUCUGUAAUCACGGGCU against WARSP1 to AUACUGUAGACGUACCUCU against F2R, the seed-corrected z-score rises from -1.94 to -0.762.

First: AAAGGUUCACCACAUAGCC against SORL1
Second: UUAUGUGAACCAUCGCAGG against CISD2
The seed-corrected z-score of the first is lower: -3.01 for the first, 0.515 for the second.

Compared with UCCAGUAGUAGUCUUCCAG against MAF, AUAGGUGUUGAUACGAGCC against SATB1 is higher in seed-corrected z-score: -2.92 for the first, -0.199 for the second.

First: UAUCUUUCCUGGUAUGUCA against LPCAT3
Second: UCGAUUUUGAGAAUCAAUG against VPS45
The seed-corrected z-score of the first is lower: -0.533 for the first, 0.271 for the second.

First: UCAUAGCAAAGGAUCAGCC against CDC42BPB
Second: UUCCUUACCAUCAGGCAAG against DAP3
The seed-corrected z-score of the first is lower: -3.29 for the first, 0.589 for the second.

First: AUGGGUUCCAGCAACAAUC against TMEM65
Second: UUCUUGUAGUCCUCUAGGC against FZD8
The seed-corrected z-score of the first is higher: 0.797 for the first, 0.236 for the second.

First: AUAGUAAUUCCUGGUAAAG against CYBA
Second: UACAAAAACGAUGGCAUCC against CCL17
The seed-corrected z-score of the first is lower: -3.24 for the first, -0.409 for the second.

Compared with UACCCAUACGGAGUAGCGA against ASMTL, UAUAGGCAAAGCUAUCUCC against RBM15B is lower in seed-corrected z-score: -0.0723 for the first, -0.465 for the second.

Compared with AAUAAGACUCCUAAAAUCC against OR2A25, UAAUAUAUUGUCCAUUUAC against OSTC is higher in seed-corrected z-score: -2.04 for the first, 0.401 for the second.

Compared with UUUUGAUUGAGAGGAUCGU against MBD2, UUAACAACUUUAGUCCUGC against EFHC1 is lower in seed-corrected z-score: 0.911 for the first, 0.0527 for the second.

First: ACUUGUAACAGAUCAGCUC against TKFC
Second: UUAGUUGAGGGUGAUCCCG against MXRA5
The seed-corrected z-score of the first is higher: 0.791 for the first, 0.422 for the second.

Going from AGAGAUCCCGUGUAUGACC against SLC30A2 to UCUGCUCCCACAAUGAAAC against RPLP0, the seed-corrected z-score falls from -0.311 to -2.42.

Compared with UCAAUUAUUCCUCUCCGUC against HEY1, UCAUAGUCCAUUCAGAGUU against CEACAM19 is higher in seed-corrected z-score: -0.248 for the first, 0.0695 for the second.

Compared with UCCUGGAUACCUAACACCC against USP26, ACUCCAAUCAGUACAGUCC against NUP210L is lower in seed-corrected z-score: 0.09 for the first, -0.264 for the second.

First: AAGUUGUCAAACAAGCCCU against CHTF18
Second: UUAACCGAUAUAUCCAUGG against LRRTM4
The seed-corrected z-score of the first is lower: -3 for the first, 0.0172 for the second.

Going from UGAGGUCCACGAUAUCUAG against PYDC1 to AAAGAUAUCAGUGACGAAG against HIST1H2BA, the seed-corrected z-score falls from 0.555 to -0.152.

First: UAUUGUUCCGUCAUGCACU against PTGDS
Second: UAUCUCCACAUACCCGUUC against INHBA
The seed-corrected z-score of the first is higher: 0.165 for the first, -0.368 for the second.

Going from UACGUAGAUUUGGAAUUCC against ACO1 to UUAGUCUCAGCAUCGGCUC against KIAA1210, the seed-corrected z-score falls from 0.682 to -0.103.

Going from UCACGAAGGAGUCUAUUCC against PRTN3 to AUAGAGCCCAUUAUGCUUU against PSG11, the seed-corrected z-score rises from -3.15 to -1.42.

Going from UUGGUGUUGGGCAACUUGU against HOXB4 to UCACUGAUUCUAGAUGAUG against SPIN3, the seed-corrected z-score falls from 0.286 to -0.422.

Compared with UAUAAAUCAACGGAUUCAG against OR5I1, UUUUGCACCUGGGUCCUAC against LRWD1 is lower in seed-corrected z-score: 0.416 for the first, 0.154 for the second.

Compared with AAAGGAAAAACCUAUUUUC against LOC728254, AUAGGUUCCUGUCUGUUGG against PYCRL is lower in seed-corrected z-score: 0.573 for the first, 0.415 for the second.

First: AAAGAUUAAGGUACCAUAG against OR5J2
Second: UUCGGCUUCACUGUUAUCC against TNR
The seed-corrected z-score of the first is higher: 0.72 for the first, -2.16 for the second.

Compared with UCCAGUUCUUUCUUGGUCG against GTPBP6, UUGAUGGAUAGUCAUCACG against RBMX is lower in seed-corrected z-score: 0.447 for the first, -0.224 for the second.

Compared with AAAUCGAUAAUCACUUAGG against ZNHIT6, UAUUUCACAACAGGCACCG against MYO1C is lower in seed-corrected z-score: 0.142 for the first, -2.29 for the second.

Going from UUUUGUGCCUGUGCCCUUG against SBK1 to AGACUGAUGGUAGUGGUGG against PRRT1, the seed-corrected z-score falls from -0.47 to -0.57.

Going from UUCAAUAUCAUUCCGAGGC against C6orf62 to UUGUAUGAUUUUGCAAUUG against LINC01014, the seed-corrected z-score falls from 0.77 to -0.168.

Going from AAAUGUACUCGAUCCCAUG against CPA5 to UACAGUUCCUCAAUGUUCA against IL1F10, the seed-corrected z-score rises from -2.65 to 1.27.

First: UAAACAGGCACGAAGCUUC against RPAIN
Second: UUAGCUAGAGUUUUCAACC against MLLT11
The seed-corrected z-score of the first is lower: -0.43 for the first, 0.312 for the second.

Going from UGACGUACCAGCACUGCGU against ADM2 to UGAGCAUCCAUGCUGGGUA against ZNF688, the seed-corrected z-score rises from -13.6 to 0.0175.

First: UUCAUUUAAAUUCUAACAC against SYNC
Second: AUUCAUUCUUAUUAAGUGC against GPX5
The seed-corrected z-score of the first is higher: 0.372 for the first, -0.0754 for the second.

Going from UUUGGUUUGAGCAGUCAAG against COMMD1 to AAUAAAUCCAUCCUUGUUC against GUCA1C, the seed-corrected z-score rises from -2.03 to -0.429.

Going from UCCUGAUCUAUCCAUAGGC against IFITM3 to UUCUCAAACACCUUCUUCC against QTRT1, the seed-corrected z-score falls from -0.0222 to -0.0367.

Going from UGCUCCAUCACAAAGGCGG against FN3K to AUGGGAAUUAUGUCGGUUG against SCEL, the seed-corrected z-score falls from 1.15 to 0.236.

Going from UCCAGUUGUACUUCUUGCC against GFOD1 to AAACUCUUUAGGAAAGAUG against POLR2D, the seed-corrected z-score rises from -3.99 to -0.98.

First: UUAGCUGCCUGGAUAAGCG against CTNNA2
Second: UUUCCAACAUGAUCCACUG against TM2D2
The seed-corrected z-score of the first is lower: -0.541 for the first, 0.00525 for the second.

Going from AAACGUUUGGAGCCUCUUG against NOXO1 to AUAGGGAACAGGAUAGCCC against C1orf74, the seed-corrected z-score rises from -2.35 to 1.41.

First: UAGAUCUUUCCUCUGGUGG against FAM132B
Second: UGAACCGAGACUGUGGCAC against SERF1B
The seed-corrected z-score of the first is lower: -0.705 for the first, -0.313 for the second.

Compared with UCCUUCUUGAGCAGGUUCU against SOX14, AUUGUUGUCCAUAAUAGGC against IKZF2 is higher in seed-corrected z-score: -0.364 for the first, -0.0322 for the second.

Going from UGACUAUUAAGAUAUGAAG against ZNF121 to UUCUUUACAACUAUCCGAG against FBXO5, the seed-corrected z-score rises from -2.14 to 2.48.

Going from UUGCCUAUCAGUAGCAGUU against RAB3D to UGAUUGGAAAGCUUGUUCU against ME3, the seed-corrected z-score rises from -2.07 to 0.0737.

First: UCGCUGAUGAGGAUCUUCC against KCNA10
Second: UAUACAAUGAGGCAGCUGA against ISCA1P1
The seed-corrected z-score of the first is lower: -0.144 for the first, 0.235 for the second.

Compared with UCUGGUGGGACUGGUGUUG against ZNF574, UUUCUGAUCAUCUUGGUCC against SAFB is higher in seed-corrected z-score: -3.85 for the first, -0.16 for the second.

First: UUCUGGAUCCCAAAUAGUG against ARHGAP19
Second: UGUUAUCCGAGUAUAAUAC against PSMD12
The seed-corrected z-score of the first is higher: 0.0206 for the first, -2.56 for the second.

Going from UUAUCACCCAUAGGAGCCU against LOC400965 to UGUCUUGUAGAUUUCCACC against TATDN1, the seed-corrected z-score falls from 0.18 to -0.0339.

Going from AUAGCUGUGAGACAUCAGG against PRCD to UUAGUUCGUUCCUCUGUGC against PSMC5, the seed-corrected z-score rises from -2.08 to 1.1.

First: UUCGCUGACUCUGUAACCC against CACNB4
Second: UACUCGCUCACCACAAAGG against SRSF4
The seed-corrected z-score of the first is higher: -0.0786 for the first, -0.234 for the second.

Going from UCUCGGUUCAUUUUCUUGA against HOXC10 to AAUGAUUUUAGAAGCCUGU against NPR3, the seed-corrected z-score falls from 0.936 to 0.11.

Compared with “UAAGAUACUAUGGGAAAUA against C20orf166-AS1”, AAAGUUUAAGCAACCGUCG against RPS23P8 is higher in seed-corrected z-score: -2.11 for the first, 1.69 for the second.

Work on AAAUCGUUCAAUUACAUCC against ADAM17 yielded a seed-corrected z-score of 0.501.
